High-throughput results as filed in PubChem.
The full list was thinned out, with hits kept by preference.
AMPAR-TARP mod: GluA2-stargazin AMPA receptor complex modulation; O88602+P19491; AID 1259245; calls only at 30 µM; HEK293 GluA2+stargazin, membrane potential dye (FDSS), glutamate EC50; hits were called plate by plate, in both directions; hit rate 3.5% among 40,000;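 active means any of four per-well response measures lying three or more SD from its plate-wide compound average, in either direction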
GIRK2 activator: Activates human GIRK2-containing potassium channels | 34,000 tested, under 10 active | AID 1259324 | activation (% efficacy), % for hits at 75 µM | HEK293 GIRK2/NPY4 cells, thallium flux fluorescence;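 active means primary screen hit, no activity in plain HEK293 cells, and in GIRK2-only cells above 5% efficacy rising with concentration; inactive means the rest, including fluorescent compounds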;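 further: efficacy is normalized control-subtracted fluorescence 15 s after thallium addition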
Active calls of the source: *; i = inactive; . = no result shown; + = active, no number; [ ] = another dose, or the depositor's remark.

SMILES	AMPAR-TARP mod	GIRK2 activator
COc1ccccc1OCC(=O)NCC1(O)CCOCC1	.	i
CCOC(=O)CCC(=O)Nc1ccc(-c2nnc(N(C)c3ccc(OC)cc3)s2)cc1	i	i
Cc1cn2c3c(=O)n(Cc4ccccc4Cl)c(=O)n(C)c3nc2n1CCO	i	i
CCCCCCCCCn1c(N2CCNCC2)nc2c1c(=O)[nH]c(=O)n2C	+	9.0%*[37.5 µM]
CN(Cc1nc2ccccc2n1Cc1cccc(Cl)c1)C(=O)c1ccco1	.	i
CN1CCOc2ccc(NS(=O)(=O)c3ccc(-c4ccccc4)cc3)cc2C1=O	i	.
O=C(CCCS(=O)(=O)c1ccc(Cl)cc1)Nc1nc2ccc([N+](=O)[O-])cc2s1	i	.
COc1ccc(-c2nnc(NC(=O)c3ccc(F)cc3)o2)cc1OC	i	i
Cn1cc(C(=O)N2CCOCC2)cc(NC(=O)/C=C\c2ccccc2)c1=O	i	.
O=C(CN1CCN(CC(=O)Nc2cccc(F)c2)CC1)Nc1ccc(Cl)cc1	+	.
CC1CCCCN1c1nc2c(S(=O)(=O)c3ccccc3)nnn2c2ccc(Cl)cc12 (configuration not stated)	+	i
CCOC(=O)c1c(NC(=O)c2ccc(S(=O)(=O)N(C)C3CC3)cc2)sc2c1CCN(CC)C2	+	i
CC(C)n1ccc(C(=O)N(Cc2ccccn2)c2nc3c(Cl)cccc3s2)n1	+	i
COc1ccc(OC)c(C(=O)Nc2nnc(-c3ccc(Br)s3)o2)c1	i	i
Cc1oc2cc(OCC(=O)OCc3ccccc3)ccc2c(=O)c1-c1ccccc1	+	.
N#Cc1ccccc1NC(=O)CCCS(=O)(=O)c1ccccc1	i	i
CCOC(=O)c1ccc(NC(=O)c2ccn(C)n2)cc1	i	i
COc1ccc2nc(NC(=O)NC34CC5CC(CC(C5)C3)C4)sc2c1	i	i
COc1ccc(CN2C(=O)C3(OCCCO3)c3ccccc32)cc1OC	i	.
Cn1c(=O)[nH]c(=O)c2c1nc(N1CCOCC1)n2CCCn1c(N2CCOCC2)nc2c1c(=O)[nH]c(=O)n2C	i	.
COc1ccc(-c2nnc(NC(=O)c3ccc(S(C)(=O)=O)cc3)o2)cc1OC	i	i
CSc1ccc(CNC(=O)c2snc(C(=O)NC(C)C)c2N)cc1	i	i
COc1ccc(NC(=O)Cc2ccc(SC)cc2)c2ccccc12	i	.
O=C(Nc1ccc(-c2cn3ccsc3n2)cc1)NC1CCCCC1	+	i
O=C(Cn1nc(-c2ccncc2)ccc1=O)N1CCN(c2ccc(C(F)(F)F)cn2)CC1	i	.
SMILES	AMPAR-TARP mod	GIRK2 activator
CCC1(C)CC(CCN(Cc2ccccc2F)C(C)=O)(c2ccccc2)CCO1 (configuration not stated)	+	.
O=C(Nc1cccc(N2CCCC2=O)c1)c1ccc2c(c1)OCO2	i	.
COc1cc(S(=O)(=O)Nc2cc(Cl)ccc2O)c(OC)cc1C	i	i
O=C(CCCn1c(=O)[nH]c2ccccc2c1=O)N1CCN(c2ccc(F)cc2)CC1	i	.
O=C(Nc1ccc2c(c1)CN(C(=O)c1ccco1)CC2)c1ccc2nsnc2c1	+	i
Cc1nc(NC(=O)c2cccc(Br)c2)sc1C	+	i
O=C(CN1CCC(c2nnc(C3CC3)o2)CC1)NCc1ccccc1Cl	i	i
COC(=O)c1ccccc1NC(=O)CSc1nccnc1N1CCSCC1	+	i
COc1ccc(/C=C2\Oc3cc(O)ccc3C2=O)cc1OC	+	.
Cc1ccc(S(=O)(=O)Nc2nc(CCC(=O)Nc3cccc(F)c3)cs2)cc1	i	i
Cn1c(=O)[nH]c(=O)c2c1nc(N1CCN(CC(N)=O)CC1)n2Cc1cccc(Cl)c1	i	.
CCOc1ccc(N2C(=O)/C(=C/c3ccc4c(c3)OCO4)SC2=S)cc1	i	.
CCS(=O)(=O)NCC1(c2cccs2)CCOCC1	+	i
NS(=O)(=O)c1ccc(CCNC(=O)Cn2cnc(-c3ccccc3)cc2=O)cc1	i	i
C=CCN(CC=C)S(=O)(=O)c1ccc(C(=O)N2CCCc3ccccc32)cc1	i	.
Cn1c(=O)c2c(nc(N3CCOCC3)n2CCSc2nnnn2-c2ccccc2)n(C)c1=O	i	.
COc1ccc(S(=O)(=O)N2CCCCC2CC(=O)NCc2ccc(Cl)cc2)cc1 (configuration not stated)	i	.
COc1ccccc1C(=O)Nc1nnc(-c2ccc(Br)s2)o1	.	i
COc1ccc(Cl)cc1NC(=O)c1cc(S(=O)(=O)N2CCN(c3ccccc3F)CC2)ccc1F	i	.
Cc1ccc(S(=O)(=O)/C(C#N)=C/N2CCC(C(N)=O)CC2)cc1C	i	i
O=C(Nc1cccnc1)C1CCN(c2ccc(-c3ccc(Cl)cc3)nn2)CC1	+	i
COc1ccc(C)c2sc(N(Cc3ccncc3)C(=O)/C=C/c3ccc([N+](=O)[O-])cc3)nc12	+	i
COc1ccc(NC(=O)CN2CCCN(Cc3cc(C)ccc3C)S2(=O)=O)c(OC)c1	i	i
COc1ccc(Cl)cc1C(=O)Nc1sc(SCC(N)=O)nc1-c1ccccc1	i	i
CC(c1ccccc1)N1C(=O)CC(N2CCOCC2)C1=O (configuration not stated)	+	.
SMILES	AMPAR-TARP mod	GIRK2 activator
O=C(C1CC1)N1CCc2ccc(NS(=O)(=O)c3ccc(Cl)cc3)cc21	i	i
CCSc1ccccc1C(=O)NCCn1cnc(-c2ccccc2)cc1=O	+	i
COC(=O)c1ccc2nc(NC(=O)C3CCCCC3)sc2c1	i	i
Cc1ccc(N2CCCS2(=O)=O)cc1NC(=O)Nc1ccc(Cl)c(Cl)c1	i	i
CC(=O)N1CCN(c2oc(-c3ccccc3C)nc2S(=O)(=O)c2ccc(C)cc2)CC1	+	i
CCOc1ccc(NC(=O)CSc2nnnn2-c2ccccc2CC)cc1	i	i
COC(=O)Cc1c(C)c2ccc(OCC(=O)c3ccc(F)cc3)cc2oc1=O	+	.
O=C(NCC1CCN(C(=O)c2cccnc2)CC1)c1ccc(Cl)c(Cl)c1	i	.
Cc1ccc(S(=O)(=O)N2CCCc3cc(NC(=O)c4ccccc4)ccc32)cc1	i	.
Cn1c(=O)c2c(nc3n2CC(c2ccc(F)cc2)=NN3CCN2CCOCC2)n(C)c1=O	+	i
COc1ccc(Cl)cc1C(=O)Nc1nnc(-c2ccnn2C(C)C)o1	+	i
CCOC(=O)C(=O)NCC1CCCN1S(=O)(=O)c1cc(C)ccc1C (configuration not stated)	i	i
COc1cc(/C=C2\Oc3cc(OC(C)=O)ccc3C2=O)cc(OC)c1OC	i	.
Cn1c(=O)c2c(nc(N3CCCCCC3)n2CC(O)COc2ccccc2)n(C)c1=O (configuration not stated)	i	.
Cc1cc(C)n(CCN2CCCN(C(=O)c3cc(-c4ccccc4)n[nH]3)CC2)n1	i	i
COc1ccc(C)c2sc(N(CCN3CCOCC3)C(=O)c3ccc([N+](=O)[O-])s3)nc12	+	.
CCOc1ccc(CC(=O)NC2CNC(=O)C2)cc1 (configuration not stated)	.	i
CCN(CC)C(=O)CCCCCn1c(=S)[nH]c2ccccc2c1=O	+	.
